Measurements as given in PubChem BioAssay AID1159580 (chemical genetic matrix, 2015).
Among all 5,500 compounds or so, about 2,000 (36%) were called active. About 18% were inconclusive and are not listed. No stated cut-off is given here; in the data, active means normalized growth mostly below about 0.91 (no sharp cut-off); inconclusive means no clear call, values can overlap the other calls; inactive means mostly above about 0.92. The list shows a part of the results.

Assay: chemical genetic growth profiling, strain panel (AID 1159580);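 further: tested at 20 µM; growth read once vehicle control cultures reached saturation at 30 °C; 1 = growth at the plate median or of vehicle wells; lower values mean less growth of the strain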
Settings: S. cerevisiae deletion strains, growth OD

Measured: normalized growth

OC(Cn1cncn1)(Cn1cncn1)c1ccc(F)cc1F
inactive: locus YAL013W, strain DEP1, active compounds read low 0.968 | locus YAL021C, strain ccr4, active compounds read low 0.972 | locus YAL026C, strain drs2, active compounds read low 0.911 | locus YAL030W, strain snc1, active compounds read low 1 | locus YBL061C, strain skt5, active compounds read low 0.995 | locus YBR009C, strain hhf1, active compounds read low 0.998 | locus YBR021W, strain FUR4, active compounds read low 0.936 | locus YBR023C, strain chs3, active compounds read low 1.01 | locus YBR171W, strain sec66, active compounds read low 0.971 | locus YBR229C, strain ROT2, active compounds read low 1 | locus YBR231C, strain swc5, active compounds read low 0.981 | locus YBR279W, strain paf1, active compounds read low 1 | locus YCL011C, strain gbp2, active compounds read low 1.01 | locus YCL016C, strain dcc1, active compounds read low 0.987 | locus YCL029C, strain bik1, active compounds read low 0.984 | locus YCL061C, strain MRC1, active compounds read low 0.987 | locus YCL069W, strain vba3, active compounds read low 1 | locus YCR088W, strain abp1, active compounds read low 1.01 | locus YDL005C, strain med2, active compounds read low 0.966 | locus YDL035C, strain GPR1, active compounds read low 0.991 | locus YDL040C, strain nat1, active compounds read low 1 | locus YDL074C, strain BRE1, active compounds read low 1.03 | locus YDL101C, strain DUN1, active compounds read low 0.993 | locus YDL134C, strain PPH21, active compounds read low 1 | locus YDL185W, strain tfp1, active compounds read low 0.948 | locus YDL192W, strain arf1, active compounds read low 0.998 | locus YDR001C, strain nth1, active compounds read low 1.01 | locus YDR069C, strain doa4, active compounds read low 0.971 | locus YDR101C, strain arx1, active compounds read low 1 | locus YDR150W, strain NUM1, active compounds read low 0.985 | locus YDR159W, strain sac3, active compounds read low 0.956 | locus YDR162C, strain NBP2, active compounds read low 0.971 | locus YDR195W, strain ref2 1.1 | locus YDR297W, strain sur2, active compounds read low 1 | locus YDR318W, strain mcm21, active compounds read low 0.986 | locus YDR334W, strain swr1, active compounds read low 0.996 | locus YDR335W, strain msn5, active compounds read low 1.01 | locus YDR388W, active compounds read low 1 | locus YDR392W, strain spt3, active compounds read low 0.853 | locus YDR502C, strain sam2, active compounds read low 0.992 | locus YEL003W, strain gim4, active compounds read low 0.999 | locus YEL037C, strain rad23, active compounds read low 1 | locus YEL061C, strain CIN8 (second series), active compounds read low 1.01 | locus YEL061C, strain CIN8, active compounds read low 0.993 | locus YER015W, strain faa2, active compounds read low 1.01 | locus YER016W, strain bim1, active compounds read low 1 | locus YER110C, active compounds read low 0.974 | locus YER111C, strain swi4, active compounds read low 0.999 | locus YER155C, strain BEM2 (second series), active compounds read low 0.99 | locus YER155C, strain BEM2, active compounds read low 1 | locus YER167W, strain BCK2, active compounds read low 1.01 | locus YFR010W, strain ubp6, active compounds read low 0.982 | locus YGL078C, strain dbp3, active compounds read low 0.997 | locus YGL086W, strain mad1, active compounds read low 0.997 | locus YGL167C, strain pmr1, active compounds read low 1 | locus YGL173C, strain kem1, active compounds read low 1.01 | locus YGL227W, strain vid30, active compounds read low 1.01 | locus YGL240W, strain doc1, active compounds read low 0.995 | locus YGL248W, strain PDE1, active compounds read low 1.02 | locus YGL253W, strain hxk2, active compounds read low 0.99 | locus YGR078C, strain PAC10, active compounds read low 1.02 | locus YGR135W, strain pre9, active compounds read low 0.979 | locus YGR252W, strain gcn5, active compounds read low 1 | locus YHR013C, strain ard1, active compounds read low 0.957 | locus YHR027C, strain rpn1, active compounds read low 1.01 | locus YHR030C, strain SLT2, active compounds read low 0.987 | locus YHR079C, strain IRE1 (second series), active compounds read low 0.985 | locus YHR094C, strain hxt1, active compounds read low 1.01 | locus YHR129C, strain ARP1, active compounds read low 1 | locus YHR142W, strain chs7, active compounds read low 1 | locus YHR200W, strain rpn10, active compounds read low 0.961 | locus YIL066C, strain RNR3, active compounds read low 1 | locus YIL073C, strain SPO22, active compounds read low 0.943 | locus YIL125W, strain kgd1, active compounds read low 1.01 | locus YIR030C, strain dcg1, active compounds read low 0.997 | locus YJL092W, strain hpr5, active compounds read low 0.998 | locus YJL095W, strain BCK1 (second series), active compounds read low 1 | locus YJL095W, strain BCK1, active compounds read low 1.07 | locus YJL115W, strain asf1, active compounds read low 0.996 | locus YJL129C, strain trk1, active compounds read low 1.06 | locus YJL134W, strain LCB3, active compounds read low 0.994 | locus YJL154C, strain vps35, active compounds read low 1.01 | locus YJL164C, strain tpk1, active compounds read low 0.992 | locus YJL166W, strain qcr8, active compounds read low 1 | locus YJL168C, strain set2, active compounds read low 0.992 | locus YJL187C, strain SWE1 (second series), active compounds read low 1.03
active: locus YDR137W, strain rgp1, active compounds read low 0.508
